# Assay results: PubChem BioAssay
# Active and inactive are the calls of the source. Unless noted, no rule for the calls is given here.
# Legend:
# [1] = anti-His antibody binders, primary screen, artefact control for SMM control protein annotation, biochemical, small-molecule microarray, 635 nm fluorescence (AID 1128); conditions: anti-His Alexa647 antibody binding, higher = more signal;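 also: score merges feature fluorescence with signal-to-noise for each printed compound spot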
# [2] = tested on: Human papillomavirus type 1a E7 protein (residues 1-88); assay: HPV1a E7 small-molecule binders, primary screen, biochemical, small-molecule microarray, residues 1-88, 635 nm (AID 1129); conditions: small-molecule microarray binding, fluorescence 635 nm; higher = more signal
# [3] = target: Focal adhesion kinase 1 (Homo sapiens) (UniProt Q05397); assay: small-molecule microarray binders of FAK, primary screen, biochemical, 635/667 nm fluorescence, BSA, DTT (AID 1130); conditions: PTK2 binding, 635 nm fluorescence, higher = more signal;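 also: composite of spot emission at 667 nm and signal to noise over triplicate slides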
# [4] = tested on: Fibrinogen (Alexa647-labelled); assay: fibrinogen binders on compound microarrays, profiling panel, artefact control for SMM control-protein annotation, biochemical, small-molecule microarray, 635/667 nm fluorescence (AID 1131); conditions: fibrinogen-A647 binding fluorescence, higher = more signal;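 also: z-score merges 667 nm fluorescence with per-spot signal-to-noise over triplicate slides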
# [5] = target: Follistatin (Homo sapiens) (UniProt P19883); assay: follistatin binders on small-molecule microarrays, primary screen, biochemical, small-molecule microarray, 635/667 nm fluorescence (AID 1132); conditions: FST binding, 635 nm fluorescence, higher = more signal
# [6] = target: Fibroblast growth factor 2 (Homo sapiens) (UniProt P09038); assay: FGF2 binders on small-molecule microarrays, primary screen, biochemical, small-molecule microarray, 635/667 nm fluorescence (AID 1133); conditions: small-molecule microarray binding, FGF2, fluorescence 635/667; higher = more signal
# [7] = mitochondrial membrane potential change in A549 cells, profiling panel, cell-based, JC-1 fluorescence, basal, 24 h, 100 nL (AID 1138); conditions: higher = more signal;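 also: A549 lung adenocarcinoma cells under basal conditions with no added stimulus; test concentration not given here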
# Lefty1 = Lefty1 binders on small-molecule microarrays, primary screen, biochemical, small-molecule microarray, 635/667 nm fluorescence (AID 1139); conditions: small-molecule microarray binding, fluorescence 635/667; higher = more signal
# [8] = tested on: wheat germ agglutinin (Triticum aestivum), Alexa647-labelled; assay: wheat germ agglutinin binders on compound microarrays, profiling panel, artefact control for SMM control-protein annotation, biochemical, small-molecule microarray, 635/667 nm fluorescence (AID 1140); conditions: WGA-A647 binding, 635 nm fluorescence, higher = more signal;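 also: score merges 667 nm feature emission with signal to noise over triplicate slides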
# [9] = target: Luciferin 4-monooxygenase (Photinus pyralis) (UniProt P08659); assay: firefly luciferase enzyme inhibitors, primary screen, biochemical, luminescence, purified enzyme, 2006 set (AID 1141); conditions: SteadyGlo luminescence, 30 min, higher = more signal, called active from +8 up or from −8 down;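 also: cell-free assay with purified firefly luciferase at 100 ng per well in PBS; test concentration not given here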
# [10] = tested on: Wnt5a (protein binding on small-molecule microarray); assay: Wnt5a binders on small-molecule microarray, primary screen, biophysical, 635/667 nm fluorescence (AID 1142); conditions: 635 nm fluorescence, higher = more signal;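 also: fluorescence read at 667 nm with signal to noise per printed feature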
# [11] = cell viability in Huh7 cells, primary screen, cytotoxicity control for HCV replication inhibitor project, CellTiter-Glo luminescence, basal, 48 h (AID 1143); conditions: Huh7 HCV replicon, higher = more signal, called active from +8 up or from −8 down;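 also: Huh7 hepatoma cells carrying a hepatitis C replication reporter with no stimulus; test concentration not given here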
# [12] = P. aeruginosa biofilm formation inhibitors, primary screen, PAO1 strain, BacTiter-Glo luminescence, LB-PBS (AID 1144); conditions: 12 h, higher = more signal
# [13] = CREB reporter modulators without forskolin, primary screen, cell-based, PC12, CRE-LacZ reporter, unstimulated (AID 1145); conditions: no forskolin, luminescence, 4.5 h, higher = more signal, called active from +8 up or from −8 down
# [14] = CREB reporter modulators under forskolin, primary screen, cell-based, PC12, CRE-LacZ reporter, forskolin-stimulated (AID 1146); conditions: luminescence, 4.5 h, higher = more signal, called active from +8 up or from −8 down;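 also: PC12 cells with 6xCRE LacZ reporter stimulated by forskolin 10 µM; beta-galactosidase reporter signal reflecting CREB driven transcription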
# [15] = target: Streptavidin (Streptomyces avidinii) (UniProt P22629); assay: streptavidin binders on small-molecule microarray, primary screen, artefact control for SMM compound annotation, biophysical, 635/667 nm fluorescence (AID 1147); conditions: streptavidin binding, higher = more signal;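 also: signal reflects streptavidin binding to arrayed compounds as a control protein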
# [16] = small-molecule binders of probe aInhba, primary screen, biochemical, small-molecule microarray, 635/667 nm fluorescence (AID 1148); conditions: higher = more signal;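 also: score merges 667nm spot fluorescence with signal-to-noise for antibody binding to printed compounds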
# Torsin-1A (Homo sapiens) [17] = target: Torsin-1A (Homo sapiens) (UniProt O14656); assay: torsin A binders from cell lysate, primary screen, small-molecule microarray, wild-type, 635/667 nm (AID 1149); conditions: COS7 hTOR1A-WT lysate, 635 nm fluorescence, higher = more signal
# Torsin-1A (Homo sapiens) [18] = target: Torsin-1A (Homo sapiens) (UniProt O14656); assay: small-molecule binders of mutant TOR1A in lysate, primary screen, cell lysate, small-molecule microarray, COS7 lysate, 635/667 nm fluorescence (AID 1150); conditions: COS7 hTOR1A mutant lysate, 635 nm fluorescence, higher = more signal;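 also: score pools 667 nm emission and signal to noise measuring lysate protein binding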
# [19] = tested on: Sonic hedgehog protein (Shh); assay: small-molecule binders of Shh protein, primary screen, biochemical, small-molecule microarray, 635/667 nm fluorescence (AID 1151); conditions: small-molecule microarray binding, 635 nm fluorescence; higher = more signal;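 also: Shh protein binding to compounds spotted on small-molecule microarray slides; score combines spot fluorescence intensity with signal-to-noise across triplicate slides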
# Chain of Luciferin 4-monooxygenase (Photinus pyralis) (P08659 whole entry, looked up): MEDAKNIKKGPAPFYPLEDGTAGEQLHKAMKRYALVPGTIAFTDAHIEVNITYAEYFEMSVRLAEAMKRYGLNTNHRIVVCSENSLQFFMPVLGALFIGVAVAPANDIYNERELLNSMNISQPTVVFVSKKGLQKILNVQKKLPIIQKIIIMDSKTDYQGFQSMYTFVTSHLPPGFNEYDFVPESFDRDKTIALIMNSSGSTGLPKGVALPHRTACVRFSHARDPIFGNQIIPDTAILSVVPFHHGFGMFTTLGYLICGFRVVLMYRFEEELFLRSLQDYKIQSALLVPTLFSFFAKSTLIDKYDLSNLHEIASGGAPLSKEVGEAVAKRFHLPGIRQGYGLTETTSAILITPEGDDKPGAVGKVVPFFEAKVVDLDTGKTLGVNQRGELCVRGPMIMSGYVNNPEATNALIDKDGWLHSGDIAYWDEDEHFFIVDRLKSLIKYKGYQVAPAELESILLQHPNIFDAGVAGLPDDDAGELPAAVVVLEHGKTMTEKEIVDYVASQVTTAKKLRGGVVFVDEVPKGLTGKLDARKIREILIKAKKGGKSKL
# Chain of Fibroblast growth factor 2 (Homo sapiens) (P09038 whole entry, looked up): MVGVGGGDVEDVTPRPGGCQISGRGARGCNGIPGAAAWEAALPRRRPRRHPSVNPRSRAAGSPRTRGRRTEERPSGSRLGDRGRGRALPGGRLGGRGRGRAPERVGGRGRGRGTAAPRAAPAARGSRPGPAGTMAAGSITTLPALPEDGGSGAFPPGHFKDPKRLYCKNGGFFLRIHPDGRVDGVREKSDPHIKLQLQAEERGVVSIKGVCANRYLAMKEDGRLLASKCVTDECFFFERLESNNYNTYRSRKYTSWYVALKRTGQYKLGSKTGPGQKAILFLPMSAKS
# Chain of Streptavidin (Streptomyces avidinii) (P22629 whole entry, looked up): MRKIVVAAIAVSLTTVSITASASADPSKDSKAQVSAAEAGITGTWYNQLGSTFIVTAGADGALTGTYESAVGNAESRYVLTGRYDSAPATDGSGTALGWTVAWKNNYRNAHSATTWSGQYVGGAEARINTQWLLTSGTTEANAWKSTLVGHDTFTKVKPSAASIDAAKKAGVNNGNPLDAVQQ
# Chain of Follistatin (Homo sapiens) (P19883 whole entry, looked up): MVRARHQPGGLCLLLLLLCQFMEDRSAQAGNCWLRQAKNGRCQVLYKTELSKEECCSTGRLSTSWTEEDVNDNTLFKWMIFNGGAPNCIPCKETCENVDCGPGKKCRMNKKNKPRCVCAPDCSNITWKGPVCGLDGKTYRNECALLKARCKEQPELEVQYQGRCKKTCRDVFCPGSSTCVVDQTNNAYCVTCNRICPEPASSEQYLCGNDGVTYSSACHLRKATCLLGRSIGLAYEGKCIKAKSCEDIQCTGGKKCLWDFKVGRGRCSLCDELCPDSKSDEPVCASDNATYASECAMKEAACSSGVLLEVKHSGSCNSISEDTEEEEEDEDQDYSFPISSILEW
# Chain of Torsin-1A (Homo sapiens) (O14656 whole entry, looked up): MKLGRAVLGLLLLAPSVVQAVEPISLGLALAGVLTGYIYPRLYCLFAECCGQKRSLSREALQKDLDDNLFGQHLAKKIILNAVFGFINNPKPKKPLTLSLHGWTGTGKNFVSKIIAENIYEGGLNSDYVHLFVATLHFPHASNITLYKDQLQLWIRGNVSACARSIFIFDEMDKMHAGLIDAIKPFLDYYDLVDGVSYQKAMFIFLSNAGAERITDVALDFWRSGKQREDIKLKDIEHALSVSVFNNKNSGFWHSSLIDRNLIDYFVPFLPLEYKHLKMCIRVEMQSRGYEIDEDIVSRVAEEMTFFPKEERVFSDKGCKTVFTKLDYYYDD
# Chain of Focal adhesion kinase 1 (Homo sapiens) (Q05397 whole entry, looked up): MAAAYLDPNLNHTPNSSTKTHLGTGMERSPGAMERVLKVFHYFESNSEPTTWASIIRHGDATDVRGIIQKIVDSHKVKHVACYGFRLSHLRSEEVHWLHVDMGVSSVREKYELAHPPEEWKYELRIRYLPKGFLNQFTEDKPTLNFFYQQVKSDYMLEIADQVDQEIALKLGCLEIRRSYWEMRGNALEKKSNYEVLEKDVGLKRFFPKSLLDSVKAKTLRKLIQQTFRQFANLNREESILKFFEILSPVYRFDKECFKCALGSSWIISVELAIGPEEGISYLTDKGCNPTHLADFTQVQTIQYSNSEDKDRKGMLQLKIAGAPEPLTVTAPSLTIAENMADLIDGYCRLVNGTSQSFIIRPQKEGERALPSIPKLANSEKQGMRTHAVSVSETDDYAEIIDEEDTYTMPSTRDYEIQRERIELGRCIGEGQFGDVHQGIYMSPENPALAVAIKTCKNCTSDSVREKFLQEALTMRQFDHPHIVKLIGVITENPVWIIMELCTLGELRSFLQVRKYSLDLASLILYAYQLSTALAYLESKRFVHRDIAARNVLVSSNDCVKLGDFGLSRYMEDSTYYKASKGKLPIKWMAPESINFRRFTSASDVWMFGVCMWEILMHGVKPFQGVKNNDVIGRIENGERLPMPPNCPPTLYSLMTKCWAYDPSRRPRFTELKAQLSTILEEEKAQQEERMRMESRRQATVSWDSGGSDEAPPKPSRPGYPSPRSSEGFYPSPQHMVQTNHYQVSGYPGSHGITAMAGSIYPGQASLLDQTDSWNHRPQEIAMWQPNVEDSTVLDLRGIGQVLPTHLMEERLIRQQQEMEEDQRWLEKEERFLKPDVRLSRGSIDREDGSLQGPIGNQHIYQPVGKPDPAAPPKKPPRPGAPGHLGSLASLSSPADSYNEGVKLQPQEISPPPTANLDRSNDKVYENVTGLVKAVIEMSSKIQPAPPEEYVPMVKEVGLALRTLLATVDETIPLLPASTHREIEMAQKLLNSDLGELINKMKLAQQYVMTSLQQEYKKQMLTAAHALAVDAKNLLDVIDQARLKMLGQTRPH
SMILES,composite z-score [1],composite z-score [2],composite z-score [3],composite z-score [4],composite z-score [5],composite z-score [6],z-score [7],composite z-score (Lefty1),composite z-score [8],z-score [9],composite z-score [10],z-score [11],z-score [12],z-score [13],z-score [14],composite z-score [15],composite z-score [16],composite z-score (Torsin-1A (Homo sapiens) [17]),composite z-score (Torsin-1A (Homo sapiens) [18]),composite z-score [19]
COC(=O)C1(Cc2ccccc2)C=C2C(=C(C(C)C)C(=O)C2C)CN1 (stereo not given),3.27,-0.11,0.757,-0.72,-1.25,-1.07,-1.83,-1.36,0.349,1.27 (inactive),0.131,-0.576 (inactive),0.429 (inactive),0.59 (inactive),-0.173 (inactive),-0.333,0.147,0.334,0.707,-0.45
CCOC(=O)C1=CC[C@@H](c2ccc([N+](=O)[O-])cc2)N(S(=O)(=O)c2ccc(C)cc2)[C@H]1c1ccccc1,1.89,1.21,0.471,0.979,1.01,0.554,1.26,0.969,0.695,1.94 (inactive),0.503,-1.36 (inactive),-0.41 (inactive),0.182 (inactive),0.147 (inactive),1.57,0.165,0.149,0.763,1.39
CN(C)CCCN1C(=O)[C@@]2(c3ccc([N+](=O)[O-])cc3)CC(=O)N(CC34CC5CC(CC(C5)C3)C4)[C@@H]2c2ccc(CO)cc21,1.98,-0.0813,-0.117,0.926,0.203,-0.112,1.72,0.13,0.354,-0.701 (inactive),-0.199,0.278 (inactive),0.878 (inactive),-0.0259 (inactive),-0.598 (inactive),-0.472,-0.0963,-0.524,-0.17,0.0109
O=C1NC(=O)C2C1C=CC(C(O)c1ccc(Br)cc1)N2Nc1ccccn1 (stereo not given),1.32,0.173,0.231,0.995,0.426,0.657,0.631,-0.162,0.806,-1.52 (inactive),0.336,-0.0358 (inactive),-1.45 (inactive),-0.322 (inactive),0.521 (inactive),0.363,0.126,0.196,0.301,-0.248
O=C1c2ccccc2[C@](Cc2ccccc2I)(C(=O)NCc2ccccc2)[C@H](c2ccc(CO)cc2)N1C1CCCCC1,2.68,1.2,0.699,0.945,1.54,1.93,-0.0853,1.42,1.04,-0.0828 (inactive),0.52,-4.84 (inactive),-0.479 (inactive),0.0655 (inactive),-0.183 (inactive),1.71,0.295,0.326,0.489,1.75
